Laboratory results taken from PubChem BioAssay AID463173 (ICCB-Longwood Screening Facility, Harvard Medical School, 2010).
In all, about 52,000 compounds went through this assay and about 4,300 (8.3%) were called active. The full list was thinned out, with actives kept by preference. Values without a mark were called inactive. Rule as the data show it: active = survival mostly below about 52% (no sharp cut-off); inactive = mostly above about 56%.

What follows are molecules tested on DeltatarO mutant (assay: S. aureus survival, RN4220 and DeltatarO strains – OD600, teichoic acid synthesis inhibitors, primary screen (AID 463173)). Settings: S. aureus RN4220 wild type/DeltatarO growth, OD600, 18 h, hits give low values, screened at 18.75 µg/mL (by protocol).

Row | Compound | survival
1 | COc1ccc(CNC(=O)c2ccc3c(Cl)c4c(nc3c2)CCCC4)c(OC)c1 | 92%
2 | COC(=O)c1cc(OC)c(OC)c(OC)c1NC(=O)c1cc(=O)n(C)c(=O)n1C | 78%
3 | Cc1ccccc1C(=O)Nc1cccc(C(=O)OCc2cc(=O)n3ccsc3n2)c1 | 72%
4 | O=C(Nc1nnc(S(=O)(=O)N2CCCCC2)s1)c1ccccc1Br | 61%
5 | CCCCOC(=O)CSc1nnc(-c2ccc(C)cc2)o1 | 12% (active)
6 | COC(=O)CC1Oc2ccc(C)cc2-n2cc(-c3ccc(F)cc3)nc21 (centres undefined) | 56% (active)
7 | CCN(c1ccccc1)S(=O)(=O)c1ccc(F)c(C(=O)Nc2ccc(C)cc2)c1 | 100%
8 | CCc1ccccc1N1CC(c2nc3ccccc3n2CCCCOc2ccccc2OC)CC1=O (centres undefined) | 80%
9 | CC(=O)C1=C(c2cccc([N+](=O)[O-])c2)N(C(C)=O)n2c(nnc2-c2ccc(C)cc2)S1 | 89%
10 | O=C(NCc1ccccc1Cl)C1CCCN(c2nc3ccccc3n3cccc23)C1 (centres undefined) | 46% (active)
11 | CCOc1ccccc1NC(=O)C(=O)c1cc(C)n(-c2ccc(F)cc2)c1C | 114%
12 | CCc1ccc(NC(=O)c2ccc(NS(=O)(=O)c3c(C)noc3C)cc2)cc1 | 48%
13 | CCCN(c1ccc(C(C)C)cc1)S(=O)(=O)c1ccc2c(c1)n(C)c(=O)c(=O)n2C | 84%
14 | COc1cccc(Cn2c(Oc3cc(C)cc(C)c3)nc3c2c(=O)n(C)c(=O)n3C)c1 | 31% (active)
15 | Cc1cccc2c1-c1sc(C(=O)N(C)c3cccc(Cl)c3)cc1CO2 | 0% (active)
16 | CCOC(=O)c1ccc(CN(Cc2ccccc2)S(=O)(=O)c2ccc(Cl)cc2)cc1 | 32% (active)
17 | Cc1nc2ccn(Cc3cccs3)c(=O)c2cc1C(=O)N1CCN(c2ccc(F)cc2)CC1 | 131%
18 | Cc1ccc(-n2c(C)cc(/C=C(\C#N)C(=O)Nc3ccc(C)c(C)c3)c2C)cc1 | 48%
19 | CCc1nnc2c(N3CCN(c4cc(Cl)ccc4C)CC3)nc3ccccc3n12 | -5% (active)
20 | O=C(c1ccc2c(c1)N(Cc1ccccc1F)C(=O)c1ccccc1S2(=O)=O)N1CCCCCC1 | 73%
21 | Cc1ccc(C)c(NC(=O)Cn2c(=O)n(CCC(=O)NCc3ccc4c(c3)OCO4)c(=O)c3ccccc32)c1 | 104%
22 | CCOC(=O)c1c(NC(=O)c2cc3nc(-c4ccc(OC)cc4)cc(C(F)(F)F)n3n2)sc2c1CCC(C)C2 (centres undefined) | 95%
23 | CCc1cccc(NC(=O)CSc2ncc3c(n2)-c2cc(Cl)ccc2N(C)S3(=O)=O)c1 | 57%
24 | COc1cc(C)ccc1OCCSc1nc2ccc(NC(=O)c3ccc4c(c3)OCO4)cc2s1 | 64%
25 | COc1cc(Cl)c(C)cc1NC(c1ccccc1)c1nnc(-c2ccccc2Cl)o1 (centres undefined) | 69%

Row | Compound | survival
26 | COc1ccccc1CNc1nc2ccccc2c2nc(-c3cccc(C)c3)nn12 | 24% (active)
27 | COc1ccc(N2CCN(C(=O)c3cc4c(s3)-c3ccccc3OC4)CC2)cc1 | 114%
28 | CCC(C)NC(=O)c1cn(CC)c2ccc(S(=O)(=O)N3CCc4ccccc4C3)cc2c1=O (centres undefined) | 35% (active)
29 | Cc1nc2ccn(Cc3cccs3)c(=O)c2cc1C(=O)NCc1ccc(Cl)cc1 | 49%
30 | Cc1c(C)n(Cc2ccccc2)c2ccc(C(=O)N3CCN(c4ccccc4F)CC3)cc12 | 80%
31 | CSc1cccc(NC(=O)C2CCN(C(=O)c3cnn(-c4ccccc4)c3-n3cccc3)CC2)c1 | 68%
32 | Cc1ccc(NC(=O)CCc2nc3cccnc3n2-c2ccccc2)cc1 | 80%
33 | CCN(CC)c1nc(OCC(F)(F)F)nc(N(c2ccccc2)c2ccccc2)n1 | 76%
34 | COc1ccc(OCC(=O)Nc2nnc(S(=O)(=O)N3CCCCCC3)s2)cc1 | 76%
35 | COc1cc(NC(=O)CC(C)S(=O)(=O)c2ccc3c(c2)CCN3C(C)=O)cc(OC)c1OC (centres undefined) | 92%
36 | COc1cccc(NC(=O)CSc2c3c(nc4ccccc24)CCCC3)c1 | 43% (active)
37 | COc1cc(S(=O)(=O)N2CCN(c3ccccc3F)CC2)c(OC)cc1Cl | 87%
38 | CCOc1ccc(Sc2cc(C(=O)NCCc3ccccc3)c3ccccc3n2)cc1 | 73%
39 | On1c2c(c3c4nonc4ccc31)CCCC2 | 0% (active)
40 | COc1ccccc1CNc1nc2ccc(C)cc2n2nnnc12 | 17% (active)
41 | CCC(c1nnnn1CCOC)N(Cc1cc2ccc(OC)cc2[nH]c1=O)C1CCCC1 (centres undefined) | 92%
42 | Cc1ccc(NC(=O)c2oc3ccccc3c2NC(=O)C23CC4CC(CC(C4)C2)C3)cc1 | 75%
43 | O=C(NC1CCCCC1)N(Cc1nc2ccccc2c(=O)[nH]1)C1CCCC1 | 85%
44 | COc1ccc(-c2noc(CSc3nnc(C)n3-c3ccc(OC)cc3)n2)cc1 | 77%
45 | COc1ccc(-c2nnc(SCC(=O)Oc3cc(C)ccc3C)o2)cc1 | 67%
46 | CCCCOc1ccc(-c2nnn(C(C)(C)C(=O)O)n2)cc1 | 99%
47 | COc1ccccc1Cn1cc(C(=O)c2ccccc2)c(=O)c2cc(OC)c(OC)cc21 | 23% (active)
48 | Cc1ccc(Oc2nc3c(c(=O)n(Cc4ccccc4)c(=O)n3C)n2C)cc1C | 44%
49 | CC(C)(C)OC(=O)N1CCC(c2c(C(=O)NCCN3CCc4ccccc4C3)cnn2-c2ccc(F)cc2)CC1 | 68%
